ERa SRC1 pot – enhancers of ERα–SRC-1 coactivator binding, primary screen, biochemical, TR-FRET, ERα LBD, low estradiol | coactivator binding (% of control), % at 25.6 µM | TR-FRET ERalpha-LBD/SRC-Cy5 coactivator binding, 2 h; 100 = basal binding, no effect | Estrogen receptor (Homo sapiens), P03372 | 1.3% of 86,000 active; in the data active = activity above about 200%;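 note: binding measured in presence of low estradiol as agonist stimulus; 0% = peptide alone without receptor and 100% = receptor with peptide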
Mac1 fbg inh – inhibitors of CD11b/CD18 adhesion to fibrinogen, primary screen, K562 cells, luminescence. Integrin beta-2 (Homo sapiens) + Integrin alpha-M (Homo sapiens), P05107+P11215. ATPlite luminescence; Mn2+ added to activate the integrin. inhibition, % at 10 µM. 0.54% of 93,000 active. AID 1497, 2009;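 active = primary inhibition of 50% or more at 10 µM, then 40% or more on retest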
Target sequence (P05107 whole entry, looked up, other chains not shown): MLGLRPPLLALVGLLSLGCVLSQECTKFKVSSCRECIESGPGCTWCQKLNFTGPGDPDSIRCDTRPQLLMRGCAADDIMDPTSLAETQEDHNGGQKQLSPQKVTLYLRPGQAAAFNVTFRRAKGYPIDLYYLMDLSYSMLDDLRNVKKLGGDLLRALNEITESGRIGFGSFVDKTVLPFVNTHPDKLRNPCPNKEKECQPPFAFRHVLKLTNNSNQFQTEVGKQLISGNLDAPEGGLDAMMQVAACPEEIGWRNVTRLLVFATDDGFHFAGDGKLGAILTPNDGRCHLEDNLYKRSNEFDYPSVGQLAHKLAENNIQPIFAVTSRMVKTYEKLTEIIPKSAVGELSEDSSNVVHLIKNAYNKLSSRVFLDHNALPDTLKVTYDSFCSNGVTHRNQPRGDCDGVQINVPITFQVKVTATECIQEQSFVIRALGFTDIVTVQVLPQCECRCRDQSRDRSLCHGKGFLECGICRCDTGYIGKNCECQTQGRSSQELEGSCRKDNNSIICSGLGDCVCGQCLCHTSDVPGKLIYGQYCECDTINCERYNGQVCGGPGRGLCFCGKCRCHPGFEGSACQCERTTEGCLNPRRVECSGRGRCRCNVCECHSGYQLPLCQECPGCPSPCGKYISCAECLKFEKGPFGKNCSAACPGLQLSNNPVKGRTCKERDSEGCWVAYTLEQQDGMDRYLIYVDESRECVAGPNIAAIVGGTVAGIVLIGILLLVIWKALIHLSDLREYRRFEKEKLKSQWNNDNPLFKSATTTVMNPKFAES
ERb coact inh – inhibitors of ERβ-SRC1 coactivator interaction, primary screen, biochemical, TR-FRET, ERβ LBD, SRC-1 peptide; Estrogen receptor beta (Homo sapiens), Q92731; TR-FRET ER-beta LBD / SRC1-Cy5 peptide binding; receptor agonist-loaded with 1 µM estradiol; inhibition, % at 25.6 µM; 1.3% of 86,000 active;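 active = compounds whose percent inhibition of the receptor-coactivator binding signal exceeds about 50% in the single-dose screen, limit read from the data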;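 note: 0% = receptor plus peptide wells without compound and 100% = peptide-only wells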
ERa SRC1 inh – ERα–SRC-1 coactivator interaction inhibitors, primary screen, biochemical, TR-FRET, ERα LBD, estradiol-bound | Estrogen receptor (Homo sapiens), P03372 | TR-FRET ER-alpha LBD / SRC-1 peptide | inhibition, % at 25.6 µM | 1.7% of 86,000 active | AID 629, 2007; in the data active = inhibition above about 50%;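 note: 0% = receptor plus peptide control and 100% = peptide only without receptor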
FAK blocker – FAK kinase inhibitors, primary screen, biochemical; 0.84% of 97,000 active; biochemical FAK kinase activity assay; inhibition, %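 (tested at 7 µM)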; in the data active = inhibition above about 19%;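 note: 0% = DMSO and 100% = reference compound high control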
Mac1 fbg enh – enhancers of CD11b/CD18 adhesion to fibrinogen, primary screen, K562 cells, luminescence. 0.07% of 93,000 active. ATPlite luminescence. Integrin beta-2 (Homo sapiens) + Integrin alpha-M (Homo sapiens), P05107+P11215. activation, % at 10 µM. AID 1499, 2009;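 active = 10 µM primary screen giving 50% or more activity, confirmed by 40% or more on retest at that dose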
* hit, by the source's call; · = no result given; [ ] = remark or other dose. Most compounds without a hit are left out; they make up all but 3.5% or so of the library.

SMILES | ERa SRC1 pot | Mac1 fbg inh | ERb coact inh | ERa SRC1 inh | FAK blocker | Mac1 fbg enh
Cc1cc2c(C)c(C)c(=O)[nH]c2cc1N | 16 | 0 | 44 | 69*[fluorescence artefact?] | 3 | 44
O=C(Nc1ccccc1Cl)NC1(C(=O)N2CCCCC2)CCCCC1 | 109 | · | -22 | -2 | -1 | ·
Cc1ccc(-n2ncc3c(=O)[nH]c(SCC(=O)N4CCN(c5ccccc5)CC4)nc32)cc1 | 151 | · | 53*[fluorescence artefact?] | 21 | -2 | ·
O=C(O)c1cc2sccc2s1 | 107 | 0 | 59* | 1 | -2 | 0
CCOC(=O)c1cnc(-n2nc(C)cc2C)nc1NCCc1ccccc1 | 91 | -3 | 2 | -6 | 4 | -2
COc1ccc(-n2nc(C(=O)NCc3ccco3)c3c4ccccc4n(C)c3c2=O)cc1 | 329*[fluorescence artefact?] | · | 2 | 4 | · | ·
COc1cc2c(=O)n(Cc3ccccc3)c(=O)n(CC(=O)NCc3ccco3)c2cc1OC | 349*[fluorescence artefact?] | · | 4 | 37 | 2 | ·
COc1ccc(N2CC(C(=O)Nc3ccccc3C(=O)NCc3ccco3)CC2=O)cc1 (stereo not given) | 102 | -25 | -18 | 1 | 2 | 0
CC1Cc2ccccc2N1C(=O)CSc1nc2cc3c(cc2cc1C#N)OCO3 (stereo not given) | 298*[fluorescence artefact?] | 14 | 23 | 24 | 0 | -6
CCCC(=O)Nc1ccc(Br)cn1 | 99 | 33 | -6 | 9 | 1 | -2
N#Cc1ccccc1S(=O)(=O)N1CCN(c2ccc(S(=O)(=O)N3CCOCC3)cn2)CC1 | 99 | -7 | -4 | 7 | 2 | 5
CCc1ccc(-c2cc(C(=O)Nn3cnnc3)c3ccccc3n2)cc1 | 100 | 78* | -5 | -3 | -2 | -7
COc1ccc(NS(=O)(=O)c2ccc(C)c(C(=O)O)c2)cc1 | 96 | 2 | 20 | 14 | -5 | -5
Cc1cc(C)nc(Nc2ccc(N3CCOCC3)cc2)n1 | · | 5 | · | · | 1 | 0
CCOc1ccc2nc(NC(=O)CSc3nc4ccccc4c(=O)n3Cc3ccco3)sc2c1 | 138 | -48 | 53*[fluorescence artefact?] | 17 | 1 | 76
COc1ccc2nc(NC(=O)CCc3nc(-c4ccccc4F)no3)sc2c1 | 204* | -7 | 48 | 34 | 0 | 44
c1ccc(COc2ccc(CNn3cnnc3)cc2)cc1 | 109 | -2 | -1 | -6 | 5 | 3
O=C(COc1ccc(Cl)cc1)N1CCCC1 | 114 | · | -4 | 5 | -1 | ·
O=C1c2cccnc2C(=O)N1c1cccc(-c2nc3ccccc3o2)c1 | 59 | 11 | 33 | 53*[fluorescence artefact?] | 6 | 1
CC(=O)N/C(=N/c1nc(C)cc(C)n1)Nc1ccc(NC(C)=O)cc1 | 74 | -31 | 35 | 21 | 1 | 9
CCc1nnc(NC(=O)CSc2ncnc3c2cnn3-c2ccc(OC)cc2)s1 | · | 5 | · | · | -3 | 34
N#Cc1nc(-c2ccc(OCc3ccc(Cl)cc3)cc2)oc1N1CCOCC1 | 278*[fluorescence artefact?] | -2 | 25 | 50 | -1 | 26
CN1C(=O)SC(Nc2ccccc2)C1=O (stereo not given) | 110 | · | -24 | -20 | -1 | ·
O=C(O)C1C2C=CC(C2)C1C(=O)NCc1cccnc1 (stereo not given) | 99 | · | 38 | 4 | 2 | ·
CCOc1ccc(C(c2c(C)[nH][nH]c2=O)c2c(C)[nH][nH]c2=O)cc1OC | · | 5 | · | · | -3 | -3
SMILES | ERa SRC1 pot | Mac1 fbg inh | ERb coact inh | ERa SRC1 inh | FAK blocker | Mac1 fbg enh
Cc1cccc(N2CCN(C(=O)C3CCCCC3)CC2)c1C | 98 | 24 | -8 | 1 | -3 | -2
COc1ccc(-c2noc(-c3ccc(Br)o3)n2)cc1OC | 387*[fluorescence artefact?] | -17 | -1 | -2 | -5 | 1
CCc1nc(Nc2ccc(N3CCN(C(C)=O)CC3)cc2)c2oc3ccccc3c2n1 | 54 | 49 | 61*[fluorescence artefact?] | 33 | 15 | -4
COc1ccc(-n2c(SCC(=O)NC3CCCCC3)nc3ccsc3c2=O)cc1 | 214*[fluorescence artefact?] | 10 | 41 | 19 | 4 | 4
O=C(Nc1ccc(N2CCOCC2)cc1)c1ccncc1 | 84 | · | 20 | -2 | 1 | ·
Cc1ccc(C(=O)NCC(=O)OCC(=O)c2c(N)n(C)c(=O)n(C)c2=O)s1 | 64 | 1 | 50* | 53* | -3 | -2
O=C(Nc1nc(-c2nc3ccccc3s2)cs1)c1ccco1 | 288*[fluorescence artefact?] | · | 40 | 31 | · | ·
COC(=O)c1cc(NC(=O)CN2C(=O)CSC2=O)ccc1Cl | 107 | -12 | 9 | 19 | 6 | -4
N=C1C(c2nc3ccccc3[nH]2)=C(O)CN1c1ccc(CC(=O)O)cc1 | 52 | 2 | 58* | 25 | -1 | 2
COc1cc(C2C(C#N)=C(N)Oc3cc(C)oc(=O)c32)cc2c1OCO2 (stereo not given) | 101 | -31 | 62* | 70* | 7 | 77
COC(=O)c1ccc(CC(=O)c2c(C)cc(O)cc2O)o1 | 75 | -3 | 52* | 35 | 1 | -8
N#CCC(=O)NCCCOC(=O)Nc1ccc(Cl)c(Cl)c1 | 94 | -2 | -4 | -7 | 4 | -1
O=C(CSc1nc2sc3c(c2c(=O)n1Cc1ccco1)CCC3)N1CCc2ccccc21 | 344* | · | 36 | 36 | 4 | ·
COc1cccc(N(C(C)=O)c2nc(C)cc(C)c2C#N)c1 | 99 | -3 | 94*[fluorescence artefact?] | 5 | 0 | 3
Oc1c(C=Nc2cccc3cccnc23)sc2ccccc12 | 64 | 41 | 51*[fluorescence artefact?] | 79* | 4 | -2
CCOC(=O)C1=C(C)NC(C)=C(C(=O)OCC)C1c1cc(N)ccc1OC(F)F | 111 | 7 | -17 | -21 | 2 | -1
C=C(C)COc1ccc(-c2n[nH]c(C)c2Oc2ccccc2OC)c(O)c1 | 82 | 11 | 9 | -2 | 2 | -1
COc1ccc(C(C)=O)cc1COC(=O)c1ccc(OCc2c(C)noc2C)cc1 | 277* | -18 | 42 | 55*[fluorescence artefact?] | 9 | 30
COc1cc2c(C(=O)N3CCN(c4cccc(Cl)c4)CC3)cn(CC(C)C)c(=O)c2cc1OC | 124 | -20 | 4 | 8 | 2 | -2
NNC(=O)c1cc2c(s1)CCCCCC2 | 91 | 13 | -8 | -1 | 4 | 6
CC(/C=C/c1ccc2c(c1)OCO2)=N\NC(=O)c1cccc([N+](=O)[O-])c1 | 58 | 0 | 17 | 68*[fluorescence artefact?] | 2 | -1
COc1ccc(C2SCC(=O)N2C)cc1 (stereo not given) | 89 | -6 | 43 | 4 | -2 | 0
COc1ccc(Cl)c(Cn2c(NCc3ccco3)nc3c2c(=O)n(C)c(=O)n3C)c1 | 52 | -24 | 53*[fluorescence artefact?] | 81*[fluorescence artefact?] | 1 | -1
